Source: PubChem BioAssay
PostGolgi yeast: growth inhibition of a yeast mutant, post-Golgi transport screen; post-Golgi transport phenotypic cell assay; inhibition, % at 10 µM; 98,000 compounds, 0.9% hits; AID 739;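 further: yeast cells grown in 1536-well plates; yeast grown about 18 h at 30C before absorbance read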
Cav32 inh: human Cav3.2 channel inhibition, primary screen. 100,000 compounds, 4% hits. Cav3.2-expressing cells, Fluo-4 calcium fluorescence FDSS; stronger effect = lower value. B-score at 10 µM. O95180;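 active means single-dose well whose peak fluorescence ratio is a statistical outlier from its plate by either plate-standardised score or position-corrected B-score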
Pyk2 oligo antag: antagonists of human Pyk2 oligomerization | Q293 cells, Pyk2 FERM NanoBiT luminescence; stronger effect = lower value | z-score (the deposit names both 25 µM and 10 µM) | Q14289 | 99,000 compounds, 0.83% hits;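 active means Z-score of -3 or lower, scaled per plate to the spread of control and sample wells; inactive means z-score above -3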;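 further: negative z-score means lost luminescence so less FERM oligomerization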
Target sequence (Q14289 whole entry, looked up): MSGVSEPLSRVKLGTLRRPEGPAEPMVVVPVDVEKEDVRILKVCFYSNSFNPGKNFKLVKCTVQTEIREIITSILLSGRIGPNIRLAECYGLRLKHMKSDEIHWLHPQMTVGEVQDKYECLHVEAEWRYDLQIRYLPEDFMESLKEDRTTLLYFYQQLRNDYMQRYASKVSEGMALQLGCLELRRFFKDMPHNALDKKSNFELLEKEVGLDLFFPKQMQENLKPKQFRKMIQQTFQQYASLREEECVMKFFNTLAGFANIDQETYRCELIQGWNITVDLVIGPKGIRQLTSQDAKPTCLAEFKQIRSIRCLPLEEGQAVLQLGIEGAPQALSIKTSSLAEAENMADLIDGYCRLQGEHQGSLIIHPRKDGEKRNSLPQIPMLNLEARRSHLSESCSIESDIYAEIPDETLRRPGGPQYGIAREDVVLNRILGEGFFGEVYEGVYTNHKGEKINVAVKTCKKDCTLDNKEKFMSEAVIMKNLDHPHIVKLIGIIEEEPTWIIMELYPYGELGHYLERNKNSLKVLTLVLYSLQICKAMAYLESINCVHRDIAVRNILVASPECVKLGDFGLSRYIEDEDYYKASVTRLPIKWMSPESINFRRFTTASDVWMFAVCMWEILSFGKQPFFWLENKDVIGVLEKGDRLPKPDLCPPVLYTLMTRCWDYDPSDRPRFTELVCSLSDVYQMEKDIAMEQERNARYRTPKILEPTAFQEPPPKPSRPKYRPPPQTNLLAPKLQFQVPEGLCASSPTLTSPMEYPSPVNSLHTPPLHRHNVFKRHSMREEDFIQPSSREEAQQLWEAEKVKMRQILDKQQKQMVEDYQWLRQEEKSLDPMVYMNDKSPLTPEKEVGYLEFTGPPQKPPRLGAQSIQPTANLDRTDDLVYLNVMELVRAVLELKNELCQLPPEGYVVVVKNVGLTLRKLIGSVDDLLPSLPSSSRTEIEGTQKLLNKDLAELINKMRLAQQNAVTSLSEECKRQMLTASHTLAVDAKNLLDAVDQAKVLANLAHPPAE
PostGolgi ctrl: inhibits growth of the yeast control strain | efflux-deficient yeast background strain, growth absorbance A615, 16 h | inhibition, % at 10 µM | 98,000 compounds, 5% hits
Large screens that a line does not name were inactive. Most compounds without a hit are left out; they make up all but 8% or so of the library. Unless noted, no stated cut-off is given here; in the data, active means inhibition above about 30%; inactive means the rest.

CCOC(=O)C(NCc1ccccc1OC)(NC(C)=O)C(F)(F)F (configuration not stated)	none
CCC(c1nnnn1Cc1ccco1)N(CCc1ccccc1)Cc1cc2cc(C)ccc2[nH]c1=O (configuration not stated)	none (no result: PostGolgi yeast, PostGolgi ctrl)
N#Cc1cc2c(nc1SCc1ccccc1)CCCCC2	PostGolgi ctrl 30.9
COc1cccc2c1C(=O)c1c(O)c3c(c(O)c1C2=O)C[C@@](O)(C(=O)CO)C[C@@H]3O[C@H]1C[C@H](N)[C@@H](O)[C@H](C)O1	Cav32 inh -5.62 (no result: PostGolgi yeast, Pyk2 oligo antag, PostGolgi ctrl)
COc1ccc(CCn2c(C)cc3c(c2=O)C(c2ccc4c(c2)OCO4)C(C#N)=C(N)O3)cc1OC (configuration not stated)	none
Oc1ccc(/C=N/Nc2cccc3cccnc23)c(O)c1	none
N#CCCN(C(=O)COc1ccc(Cl)cc1Cl)c1ccccc1	none (no result: PostGolgi yeast, Cav32 inh, PostGolgi ctrl)
CN1CCN(C(c2cccc(C(F)(F)F)c2)c2nnnn2Cc2ccccc2)CC1 (configuration not stated)	none
CCOC(=O)c1nnn(-c2ccccc2)c1C	none (no result: PostGolgi yeast, PostGolgi ctrl)
CCC(c1nnnn1Cc1ccccc1)N(Cc1ccco1)Cc1cc2cc(OC)ccc2[nH]c1=O (configuration not stated)	PostGolgi ctrl 41
COc1ccc(CCNC(=O)CSc2nc(N)c(C#N)c(-c3cccs3)c2C#N)cc1OC	none
COc1ccc(NC(C)C(=O)N/N=C/c2ccccc2OCc2ccc(Br)cc2)cc1 (configuration not stated)	Cav32 inh -5.92
N#Cc1cc2ccccc2nc1SCc1cccnc1	none
Cc1ccc(N2C(=O)c3ccccc3C2Nc2ccccc2F)nc1 (configuration not stated)	none (no result: Pyk2 oligo antag)
COc1cc(C)ccc1OCCOCCOc1ccccc1Br	PostGolgi ctrl 42 (no result: Cav32 inh)
CCCNC(=O)c1ccccc1NC(=O)c1ccccc1N(C)S(C)(=O)=O	none (no result: PostGolgi yeast, PostGolgi ctrl)
CCC1CCCCN1c1cc(C)nc2cc(-c3cccc(C)c3)nn12 (configuration not stated)	PostGolgi ctrl 55.4
O=C(C1CCCCC1)N1CCCC(c2nc(-c3ccc(F)cc3)no2)C1 (configuration not stated)	none
CCCOc1nc(N)c(C#N)c(-c2ccccc2F)c1C#N	Pyk2 oligo antag -3.07
O=C(CC1N=C2c3ccccc3N=C(SCc3ccc(Cl)cc3)N2C1=O)NCc1ccco1 (configuration not stated)	PostGolgi ctrl 37
CCn1c(C)nc2cc(-c3nnc(-c4c(-c5ccccc5)noc4C)o3)ccc21	Pyk2 oligo antag -3.08
O=C(Nc1ccc(N2CCCC2)cc1)c1ccc(Br)o1	none
Cc1cccc(NC(=S)NC(=O)C(c2ccccc2)c2ccccc2)n1	none (no result: PostGolgi yeast, PostGolgi ctrl)
CC(C)(C)C(=O)C(Oc1cccc2nonc12)n1cncn1 (configuration not stated)	PostGolgi yeast 46
Cc1cc(C)cc(N(C(=O)Cc2cccs2)C(C(=O)NC2CCCCC2)c2ccccn2)c1 (configuration not stated)	Cav32 inh -5.26
CC(C)Sc1nc(N2CCOCC2)c2c3c(sc2n1)COC(C)(C)C3	PostGolgi ctrl 43.5
COc1ccc(NC(=O)CNS(=O)(=O)c2ccc3nc(C)sc3c2)c(OC)c1	none
CCOC(=O)c1cnn(-c2ncnc3sc4c(c23)CCC4)c1N	none
O=C1NC(=S)SC1=C1CCCC1	PostGolgi ctrl 56
CCn1c(CN2CCN(c3ccc(Cl)cc3)CC2)nc2ccccc21	Cav32 inh -6.67 (no result: PostGolgi yeast, PostGolgi ctrl)
CCOC(=O)/C(=C\C=C\c1ccccc1)NC(=O)c1ccccc1	none (no result: PostGolgi yeast, Cav32 inh, PostGolgi ctrl)
Cc1nc2cc(-c3ccc(Cl)cc3)nn2c(C)c1CCC(=O)NC(C)c1ccc2c(c1)OCCO2 (configuration not stated)	none (no result: PostGolgi yeast, Pyk2 oligo antag, PostGolgi ctrl)
O=C(CSc1nc2ccccc2[nH]1)Nc1ccc2c(c1)OCCO2	Cav32 inh -3.9
O=C(C(c1ccccc1)c1ccccc1)N1CCN(Cc2ccc(Br)cc2)CC1	PostGolgi ctrl 51.0
O=C(Nc1ccccc1)N1CC=C(c2ccc(F)cc2)CC1	Cav32 inh -4.6
Cn1c(=O)c2c(nc(NCc3ccc4c(c3)OCO4)n2Cc2ccc(F)cc2)n(C)c1=O	Cav32 inh -4.3
CCCC(c1nnnn1CC(=O)OCC)N(Cc1cc2c(C)cc(C)cc2[nH]c1=O)C1CCCC1 (configuration not stated)	none (no result: Cav32 inh)
Cc1cc(/C=C2/SC(=S)N(c3cccc(Cl)c3)C2=O)c(C)n1-c1cccnc1	none (no result: PostGolgi yeast, PostGolgi ctrl)
Cc1cc(N2CCN(C(=O)c3ccco3)CC2)nc(-c2ccccc2)n1	none (no result: PostGolgi yeast, PostGolgi ctrl)
Cc1ccccc1CN(c1ccc(C(=O)Nc2ccccc2C(=O)NCc2ccco2)cc1)S(C)(=O)=O	Pyk2 oligo antag -3.57
COCCn1nnnc1SCC(=O)N1CCCCC1	PostGolgi ctrl 30
COc1ccc(C2C(C#N)=C(C)NC3=C2S(=O)(=O)c2ccccc23)cc1 (configuration not stated)	none (no result: PostGolgi yeast, PostGolgi ctrl)
CCCC(=O)NC(c1ccc(OC)c(OC)c1)c1c(O)ccc2ccccc12 (configuration not stated)	none
Cc1ccc(N=C2NC(=O)/C(=C\c3ccsc3)S2)c(C)c1	none (no result: PostGolgi yeast, Cav32 inh, PostGolgi ctrl)
CCCC(=O)O[C@H]1C[C@@H](C)N(C(=O)c2ccccc2)c2ccc(C)cc21	Cav32 inh -8, PostGolgi ctrl 39
CCOC(=O)c1nc(N2CCN(C(=O)OCC)CC2)c2c3c(sc2n1)CCCC3	PostGolgi ctrl 37.3
Cc1ccc(C(=O)Nc2ncnc3sc4c(c23)CCCCC4)cc1	none
COc1cc(NC(=O)c2ccc(COCC(F)(F)F)cc2)cc(OC)c1OC	none
FC(F)(F)c1nnc2ccc(-n3ccnc3)nn12	none (no result: Pyk2 oligo antag)
O=C1C(Cl)=C(NCC2CCCO2)C(=O)N1CCc1ccccc1 (configuration not stated)	none
Cc1ccccc1C(=O)NCc1nnc(SCC(=O)N2c3ccccc3Sc3ccccc32)n1C	none
C=CCN1CCN(c2ccncc2S(=O)(=O)N2CCOCC2)CC1	none
COc1ccccc1OCC(=O)Nc1oc(-c2ccccc2)c(-c2ccccc2)c1C#N	Cav32 inh -6.9, Pyk2 oligo antag -3.7
CCN(CC)C(=O)CSc1nc2c(sc(=S)n2Cc2ccco2)c(=O)n1-c1ccccc1	none
CN(C)c1ccc(NC(=O)CN2CCN(S(=O)(=O)c3cc(Cl)ccc3Cl)CC2)cc1	Cav32 inh -4.1
Cc1ccc(OCC(=O)Nc2oc(-c3ccccc3)c(-c3ccccc3)c2C#N)cc1	Cav32 inh -7.5 (no result: PostGolgi yeast, PostGolgi ctrl)
COc1ccc(-c2nn(-c3ccccc3)cc2/C=N/N2C(=O)CSC2=S)cc1	PostGolgi yeast 86, PostGolgi ctrl 85
Cc1ccc(NC(=S)N(C)Cc2cn(C)c3ccccc23)cc1	none (no result: PostGolgi yeast, Cav32 inh, PostGolgi ctrl)
O=C(CN(Cc1ccco1)C(=O)CNS(=O)(=O)c1ccc(Cl)cc1)NCc1ccc(F)cc1	none (no result: PostGolgi yeast, PostGolgi ctrl)
COc1cc(-c2c(C#N)c(N)nc(SCc3ccncc3)c2C#N)cc(OC)c1OC	Pyk2 oligo antag -4.07
CO/N=C(\Cn1ncc(NC2CCCCC2)c(Br)c1=O)c1ccc(Cl)cc1	PostGolgi ctrl 75.5
Cc1cc(C)cc(NC(=O)c2ccc(CSc3nnc(C)s3)cc2)c1	Cav32 inh -11
CCOC(=O)NC1(NC2CCCCC2)Oc2ccccc2O1	none
